PTEN del growth: growth suppression of PTEN-null HCT116, primary screen, cell-based, CellTiter-Glo | HCT116 PTEN-null viability, 60 h; active compounds read low | viability, % at 10 µM | 1.2% of 140,000 active | AID 827, 2007;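 active = viability at or below a set limit, 4 SD under the median of all tested compounds, cut at about 3.7% in these data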;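 also: PTEN knockout HCT116 line with beta catenin targeted HCT116 as companion control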
bCat KO growth: primary screen for growth suppressors in beta-catenin knockout HCT116 cells (colon tumor, human); AID 818, 2007; 1.5% of 140,000 active; HCT116 beta-catenin knockout viability, CellTiter-Glo, 60 h; active compounds read low; viability, % at 10 µM;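 active = viability at or under a set limit, the compound median less 4 SD, cut at about 6% in these data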;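 also: 0% = Hyamine 1622 control at 20 µM and 100% = untreated cell control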
INS promoter inh: inhibitors of insulin promoter-driven GFP, primary screen, imaging, TRM-6 cells (human fetal islet line), eGFP reporter, cell count. reporter expression induced with tamoxifen. inhibition, % at 2 µM. 0.9% of 130,000 active. AID 1273, 2008;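 active = inhibition above the mean plus 3 SD, with well images judged a real hit on visual review, cut at about 60% in these data, passing the limit was not always enough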
Lmaj promast: Leishmania major promastigote growth inhibition, primary screen; Leishmania major promastigotes, resazurin fluorescence viability; 9% of 200,000 active; inhibition, % at 10 µM; AID 1063, 2008; in the data active = inhibition above about 50%;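 also: promastigotes grown with compound for 44 hours at 28 °C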
Insulin prom up: insulin promoter activators in MIN6 cells, imaging, high-content screening, mouse beta cells; MIN6 insulin promoter-GFP reporter; active compounds read high; z-score at 5 µM; 0.3% of 190,000 active; AID 1625, 2009;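 active = z-score above 3 at 5 µM with at least 500 cells counted in the well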
Autophagy HCS: autophagy modulators in MEF cells, primary screen, imaging, high-content, MEF GFP-LC3 | MEF GFP-LC3 puncta imaging; test concentration mostly 10 µM | calls only at 10 µM (by protocol) | 0.98% of 190,000 active | AID 463193, 2010;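 active = percentage of spot-positive cells more than 3 SD above its plate mean, without a fluorescence outlier flag or 80% toxicity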;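 also: spot-positive cell cutoff set from DMSO-treated cells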
* marks the source's active call; other numbers are inactive results. Only some compounds are listed: those with a hit (about 9.6% of all), similar ones and a draw of the others.

Results for CCOC(=O)C1CCN(C(=O)C(CC)c2ccccc2)CC1 (centres undefined) ?
Lmaj promast: 1; Insulin prom up: -0.03; Autophagy HCS: inactive

What do the screens show for `CSc1ccccc1NC(=S)NC1CCCCC1`?
INS promoter inh: -36; Lmaj promast: 28; Insulin prom up: 0.46; Autophagy HCS: inactive

Results for Cc1ccc(/C=N/n2c(-c3cccs3)n[nH]c2=S)cc1 ?
PTEN del growth: 90; bCat KO growth: 86; INS promoter inh: 19; Lmaj promast: 0; Autophagy HCS: inactive

How did CNC1=C(N(C(C)=O)c2ccc(Br)cc2)C(=O)c2ccccc2C1=O do in these assays?
PTEN del growth: 1.4*; bCat KO growth: 1.3*; Lmaj promast: 99*; Insulin prom up: inconclusive; Autophagy HCS: inactive

What do the screens show for `Cc1ccc(NC(=O)CSc2nccn2C)cc1S(=O)(=O)N1CCOCC1`?
PTEN del growth: 99; bCat KO growth: 88; INS promoter inh: 1; Lmaj promast: 57*; Insulin prom up: 0.11; Autophagy HCS: inactive

What do the screens show for `Cc1cc(C)c2c(N)c(C(=O)N/N=C/c3cccs3)sc2n1`?
Insulin prom up: -1.1

Results for COC(=O)c1ccccc1NC(=O)/C=N/O ?
PTEN del growth: 84; bCat KO growth: 88; INS promoter inh: 32; Lmaj promast: -7; Insulin prom up: -0.56; Autophagy HCS: inactive

What do the screens show for `CCCCCc1ccc(OCCCC[n+]2cccc(C)c2)c(CCCCC)c1`?
INS promoter inh: -144; Lmaj promast: 101*; Insulin prom up: inconclusive; Autophagy HCS: inactive

Results for CCN1CCN(CCNC(=O)C2CCCN(Cc3nc(-c4cccc(Cl)c4)oc3C)C2)CC1 (centres undefined) ?
PTEN del growth: 38; bCat KO growth: 37; Lmaj promast: 94*; Insulin prom up: 0.07; Autophagy HCS: inactive

How did O=C(NCc1ccc(Cl)cc1Cl)C(=O)N1CCCCC1 do in these assays?
PTEN del growth: 101; bCat KO growth: 94; Lmaj promast: 4; Insulin prom up: -0.11; Autophagy HCS: inactive

What do the screens show for `O=C(O)C1=C[C@H](c2ccc(Br)cc2)C[C@H](OCCCCO)O1`?
Lmaj promast: -11; Insulin prom up: -0.02; Autophagy HCS: inactive

Results for CSCCCNC(=S)Nc1cccc(S(=O)(=O)NC2=NCCC2)c1 ?
Lmaj promast: -2; Insulin prom up: 0.08; Autophagy HCS: active

Results for CCOC(=O)N1CCN(C(=O)c2cc(S(=O)(=O)N3CCCC3)cn2C)CC1 ?
PTEN del growth: 99; bCat KO growth: 96; Lmaj promast: -3; Insulin prom up: 3*; Autophagy HCS: inactive

What do the screens show for `CN(C)CC/C=C1\c2ccccc2Sc2ccc(Cl)cc21`?
PTEN del growth: 15; bCat KO growth: 11; INS promoter inh: 41; Lmaj promast: 64*; Autophagy HCS: inactive

What do the screens show for `O=C(CSc1cccc[n+]1[O-])c1ccccc1Br`?
Lmaj promast: 99*; Insulin prom up: -1.2; Autophagy HCS: inactive

What do the screens show for `O=C(N/N=C/c1ccccn1)c1cc(-c2ccncc2)nc2ccccc12`?
PTEN del growth: 32; bCat KO growth: 17; INS promoter inh: -31; Lmaj promast: 9; Insulin prom up: 0.02; Autophagy HCS: inactive

How did O=C(Cc1ccc(-n2cccc2)cc1)NC1CCCCCC1 do in these assays?
PTEN del growth: 93; bCat KO growth: 96; INS promoter inh: -5; Lmaj promast: 11; Insulin prom up: -0.26; Autophagy HCS: inactive

Results for COc1ccc(-c2coc3c(CN4CCCCC4)c(O)c(CN4CCCCC4)c(O)c3c2=O)cc1 ?
PTEN del growth: 1.6*; bCat KO growth: 1.4*; INS promoter inh: -100; Lmaj promast: -3; Insulin prom up: 0.92; Autophagy HCS: inactive

What do the screens show for `COc1ccc(C(=O)CSc2nnnn2Cc2ccccc2)cc1`?
PTEN del growth: 94; bCat KO growth: 81; INS promoter inh: 22; Lmaj promast: -8; Insulin prom up: 0.59; Autophagy HCS: inactive

What do the screens show for `COc1ccc(NC(=S)N2CCN(Cc3ccccc3)CC2)cc1`?
INS promoter inh: 54; Lmaj promast: 3; Insulin prom up: -0.03; Autophagy HCS: inactive

How did CC1CCN(CCCNC(=O)c2cc3c(Cl)nc4ccccc4c3s2)CC1 do in these assays?
Lmaj promast: 100*; Insulin prom up: 0.61; Autophagy HCS: inactive

What do the screens show for `CCCCC(CC)C1OCC(CN2CCCC2)O1` (centres undefined)?
PTEN del growth: 82; bCat KO growth: 70; INS promoter inh: -28; Lmaj promast: 84*; Insulin prom up: 1.9; Autophagy HCS: inactive

What do the screens show for `Cn1c(Nn2cnnc2)nc2ccccc21`?
PTEN del growth: 101; bCat KO growth: 94; INS promoter inh: -121; Lmaj promast: -3; Insulin prom up: -0.47; Autophagy HCS: inactive

How did COC(=O)[C@@]1(Cc2ccc(F)cc2)[C@H]2c3cc(C(=O)N4CCCC4)n(CCc4ccc(O)c(O)c4)c3C[C@H]2CN1C(=O)c1ccccc1 do in these assays?
PTEN del growth: 21; bCat KO growth: 10; INS promoter inh: 5; Lmaj promast: 100*; Insulin prom up: -0.42; Autophagy HCS: inactive

How did COc1ccccc1N=c1scc(-c2ccc3c(c2)NC(=O)CO3)n1CC1CCCO1 (centres undefined) do in these assays?
PTEN del growth: 61; bCat KO growth: 61; INS promoter inh: 35; Lmaj promast: 6; Autophagy HCS: inactive

Results for COc1ccc(OC)c(NC(=O)c2ccc(CN(c3cc(Cl)ccc3C)S(=O)(=O)c3ccccc3)cc2)c1 ?
PTEN del growth: 69; bCat KO growth: 71; INS promoter inh: -18; Lmaj promast: -1; Insulin prom up: -0.67; Autophagy HCS: inactive

Results for Cc1ccc(S(=O)(=O)N(C(=O)c2ccco2)c2cc3sc(=O)oc3c3ccccc23)cc1 ?
PTEN del growth: 64; bCat KO growth: 62; INS promoter inh: -17; Lmaj promast: 98*; Insulin prom up: -0.31; Autophagy HCS: inactive

Results for O=C1OCC2=C1C(c1ccc(F)cc1)CC(=O)N2c1ccc(F)cc1 (centres undefined) ?
Lmaj promast: -4; Insulin prom up: -0.08; Autophagy HCS: inactive

Results for CC1CC(C)CN(C(=O)CNS(=O)(=O)c2ccc(Br)s2)C1 (centres undefined) ?
PTEN del growth: 83; bCat KO growth: 82; INS promoter inh: -2; Lmaj promast: -4; Insulin prom up: -0.11; Autophagy HCS: inactive

Results for O=[N+]([O-])c1ccc(N/N=C\c2cccn2-c2ccccc2)nc1 ?
bCat KO growth: 12; Lmaj promast: 30; Insulin prom up: 0.7; Autophagy HCS: active

High-throughput results as filed in PubChem.
